Screening data deposited in PubChem BioAssay by Broad Institute.
Hits are enriched below; roughly 2.2% of the tested compounds scored in any of these assays.
EWS-Fli block = EWS/Fli-driven NR0B1 reporter inhibitors, primary screen, A673 cells, NR0B1 luciferase, luminescence, MLPCN library. viability-normalised. hit rate 0.67% among 350,000. inhibition, % at 12.6 µM. AID 651661, 2012;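 active = mean inhibition of at least 50% after viability correction, with every replicate also passing that limit; inconclusive = mean reaches 50% but only one of two replicates passes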;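 note: firefly luciferase signal divided by Alamar Blue viability fluorescence both relative to DMSO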
PAX8 reporter = inhibitors of PAX8-driven TPO luciferase reporter, primary screen, RMG-I cells, single concentration | AID 652154, 2013 | SteadyGlo, 24 h | hit rate 1.2% among 360,000 | inhibition, % at 12.6 µM;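 active = mean replicate inhibition at least 60% with every replicate also reaching 60%; inconclusive = only one of the two criteria is met; inactive = mean below 60% and not all replicates reaching 60%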;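 note: luciferase light reporting Pax8 driven TPO promoter activity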
LMP1 NFkB inh = EBV LMP1-driven NF-kappaB luciferase reporter inhibitors, primary screen, cell-based, luminescence, single point. LMP1-induced NF-kappaB luciferase reporter cells. inhibition, % at 12.5 µM. hit rate 0.69% among 350,000; in the data active = inhibition above about 41%; inconclusive = no clear call, values can overlap the other calls
LGR2 antag = inhibitors of bursicon-induced LGR2 CRE-luciferase signal, primary screen, cell-based, HEK293, CRE-luciferase reporter, bursicon stimulation; bursicon-stimulated, 4 h; inhibition, % at 9.99 µM; hit rate 0.35% among 380,000; AID 720647, 2013;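 active = drop in luminescence signal, shown as inhibition above about 50% in the replicate tests, limit read from the data, passing the limit was not always enough; inconclusive = probably only some replicates passing the limit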;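 note: agonist challenge used bursicon conditioned medium at about half maximal strength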
MITF TRPM1 inh = inhibitors of MITF-dependent TRPM1 promoter reporter, primary screen, cell-based, SK-MEL-5, single point, luciferase; inhibition, % at 12.5 µM; hit rate 0.83% among 330,000; SK-MEL-5 TRPM1 promoter luciferase, 24 h;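 active = mean inhibition across replicates of 60% or more, whatever share of single replicates reaches that level; inconclusive = some that reach 60%, reason not given; inactive = mean inhibition across replicates below 60%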
Shn3 3UTR inh = reduction of Shn3 3'UTR firefly luciferase signal, primary screen, Schnurri-3 inhibitor project, cell-based, Clone20 osteoblasts, set 2. inhibition, % at 12.5 µM. Clone20 osteoblast Shn3 3'UTR firefly luciferase, 24 h. hit rate 0.52% among 360,000. AID 588674, 2011;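 active = mean inhibition of at least 75% with every replicate also reaching 75%; inconclusive = mean inhibition at least 75% but some replicate below; inactive = mean inhibition below 75%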
Numbers stand for hits; 0 = inactive; ? = inconclusive; - = not tested or not shown; ! = not active in a repeat.

SMILES | EWS-Fli block | PAX8 reporter | LMP1 NFkB inh | LGR2 antag | MITF TRPM1 inh | Shn3 3UTR inh
Cc1noc(C)c1S(=O)(=O)N(C)C[C@@H]1OCCCC[C@H](C)Oc2ccc(NS(C)(=O)=O)cc2C(=O)N([C@H](C)CO)C[C@H]1C | 0 | 0 | - | 0 | - | -
CCCC#Cc1ccc2c(c1)[C@@H]1[C@@H](CCN1S(=O)(=O)c1ccc(F)cc1)[C@@H](CO)N2C | 0 | 0 | - | 0 | - | -
C[C@@H]1CCCCO[C@H](CN(C)Cc2ccc(C(F)(F)F)cc2)[C@@H](C)CN([C@@H](C)CO)C(=O)c2cc(NC(=O)Nc3ccccc3)ccc2O1 | 69 | 0 | - | 0 | - | -
CC=Cc1ccc2n(c1=O)C[C@@H]1[C@@H](CO)[C@H](C(=O)NC3CCCC3)N[C@H]21 (mixture of isomers) | 0 | - | - | 0 | - | -
O=C1c2ccccc2C(=O)c2c1oc(C(F)(F)F)c2C(=O)c1ccccc1 | - | - | 67.6 | - | 102.7 | 91.1
Nc1cc2nc3ccccc3oc-2cc1=O | 0 | - | 0 | - | 88 | 0
C[C@@H]1CN([C@@H](C)CO)C(=O)c2cc(Br)cnc2O[C@@H]1CN(C)C(=O)C1CCC1 | 0 | - | - | 0 | - | -
CCC(=O)N1C[C@@H](C)[C@@H](OC)CN(C)C(=O)c2cc(NS(C)(=O)=O)ccc2OC[C@@H]1C | 0 | - | - | 0 | - | -
C[C@@H]1CCCCO[C@H](CN(C)Cc2ccc(C(F)(F)F)cc2)[C@H](C)CN([C@@H](C)CO)C(=O)c2cc(NC(=O)Cc3ccccc3)ccc2O1 | 0 | 65.1! | 0 | 0 | - | 0
Cc1cccc(-c2nnc(-c3ccc4ccccc4c3)o2)c1 | 0 | 0 | 0 | 52 | 0 | 0
COc1cc(OC)cc(-c2oc(=O)c3cc(OC)c(OC)cc3c2C#CCCO)c1 | 0 | 0 | 0 | 0 | 0 | 0
CCN(CC)S(=O)(=O)c1ccc(C)c(NC(=S)N2CCN(C/C=C/c3ccccc3)CC2)c1 | 0 | 0 | 0 | 0 | 0 | 88
O=C(NCC1CCCO1)C(=Cc1cccc([N+](=O)[O-])c1)C(=O)NCC1CCCO1 (stereo unspecified) | 0 | 98 | 0 | 0 | 0 | 0
c1cnc2c(c1)ccc1cccnc12 | 62! | 77! | 0 | 0 | 79! | 95!
Cc1noc(C)c1NC(=O)Nc1cccc2c1O[C@H](CN(C)C(=O)Nc1ccc3c(c1)OCO3)[C@@H](C)CN([C@@H](C)CO)C2=O | 0 | 0 | - | 0 | - | -
O=C(N/N=C\c1ccccn1)c1ccccc1O | 0 | 0 | 0 | - | 0 | 0
CN1CCN(c2ccc(NC(=O)COc3cccc4ccccc34)cc2)CC1 | 0 | 0 | 0 | 0 | 0 | 0
COc1ccc(NC(=O)Nc2ccc3c(c2)C(=O)N([C@H](C)CO)C[C@H](C)[C@@H](CN(C)Cc2ccc(C(F)(F)F)cc2)OCCCC[C@@H](C)O3)cc1 | 0 | 0 | - | 0 | - | -
Cn1c2ccccc2c(=O)c2c(=O)n(C3CCCCC3)c(-c3ccco3)nc21 | - | 0 | 0 | ? | 70 | 0
Cc1ccc(-c2ccc3c(c2)O[C@H](CN(C)C(=O)C2CCCCC2)[C@H](C)CN([C@H](C)CO)S3(=O)=O)cc1 | 0 | - | - | 0 | - | -
COc1ccc(-c2c[n+]3c4n2CCCCC4=C(c2ccc(Br)cc2)C3)cc1 | - | - | 0 | 0 | 76 | 0
CN(C)CCOc1ccc2c(c1)C(=O)C(=Cc1ncc([N+](=O)[O-])n1C)C2 | 52 | 99 | 0 | 100 | - | 0
C[C@@H]1CCCCO[C@H](CN(C)Cc2ccc(C(F)(F)F)cc2)[C@@H](C)CN([C@@H](C)CO)C(=O)c2cc(NS(=O)(=O)c3ccccc3)ccc2O1 | 0 | 88.2 | - | 0 | - | -
C[C@@H]1CCCCO[C@H](CN(C)S(=O)(=O)c2ccccc2)[C@@H](C)CN([C@H](C)CO)C(=O)c2cc(NC(=O)Nc3ccc(C(F)(F)F)cc3)ccc2O1 | 0 | 0 | - | 0 | - | -
CCOC(=O)N1CCN(c2cccc(C)c2C)CC1 | 0 | 70 | 0 | 0 | 0 | 0
SMILES | EWS-Fli block | PAX8 reporter | LMP1 NFkB inh | LGR2 antag | MITF TRPM1 inh | Shn3 3UTR inh
O=C(O)c1ccc(N/N=C/c2cc3cc4c(cc3nc2Cl)OCCO4)cc1 | 0 | 0 | 42 | 60 | 0 | 0
CCCN(CC1CC1)c1nc(C)nc(Nc2c(Cl)cc(Cl)cc2Cl)c1Cl | 0 | 0 | 78 | 0 | 0 | 0
Cn1nnnc1Sc1ncnc2scc(-c3cc4ccccc4o3)c12 | 0 | 90 | 62 | 106 | 100 | 0
O=C(N[C@@H]1CC[C@@H](CCNS(=O)(=O)c2ccc(F)cc2)O[C@@H]1CO)C1CCC1 | 0 | 0 | - | 0 | - | -
Cn1c(SC2=CS(=O)(=O)c3ccccc32)nc2ccccc21 | - | - | 0 | - | 65 | 0
O=C1Nc2ccccc2C1=Nc1ccc(Cl)cc1 | 0 | 0 | 0 | 0 | 0 | 0
O=C(N/N=C/c1ccccn1)c1cc(-c2ccc(Br)cc2)nc2ccccc12 | 0 | 66 | 0 | 0 | 66 | 0
CN(C)/C=N/C1=C(C#N)C(c2cccs2)c2ccc3ccccc3c2O1 (stereo unspecified) | 54 | 0 | 0 | 0 | 0 | 0
Cc1ccc(-c2nc3sc(C(N)=O)c(N)c3c3c2CCCC3)cc1 | 0 | 0 | 0 | 0 | 0 | 0
C[C@@H]1CN([C@H](C)CO)C(=O)Cc2cc(NS(=O)(=O)c3cccs3)ccc2O[C@@H]1CN(C)S(C)(=O)=O | 0 | 0 | - | 0 | - | -
Fc1ccc(-c2ccc(C3[C@@H]4CN(Cc5nccs5)C[C@H]3N4)cc2)cc1 (stereo partly specified) | 0 | 63! | - | 0 | - | -
CCOc1cc(CNCCCN2CCOCC2)cc(Br)c1OCC(=O)Nc1cccc(C(F)(F)F)c1 | - | - | 0 | - | 74.4 | 0
O=C(O)c1ccc(N/N=C/c2cc3c(cc2[N+](=O)[O-])OCO3)cc1 | 0 | 0 | 0 | 0 | 0 | 0
CCOC(=O)c1cc(-c2ccccc2C)nn1Cc1cc(C)no1 | 0 | 0 | 58 | 0 | 0 | 0
O=C(Nc1ccccc1F)N[C@H]1CC[C@@H](CCNS(=O)(=O)c2ccccc2)O[C@@H]1CO | 0 | 0 | - | 0 | - | -
C[C@H](CO)N1C[C@H](C)[C@@H](CN(C)C(=O)Nc2cccc3ccccc23)Oc2ccc(NC(=O)Nc3ccc4c(c3)OCO4)cc2CC1=O | 0 | 73.5 | - | 0 | - | -
